Assay results as given in PubChem BioAssay.
The source made the active and inactive calls.

How the values were obtained:
[1] = optical density shifts of acrAB sulA E. coli – strain DRC41, OD650, 48 h, E. coli filamentation inducer project, primary screen (AID 1152); conditions: higher = more signal, called active from +8 up or from −8 down;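 further: E. coli MC1000 strain DRC41 lacking acrAB efflux pump and sulA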
[2] = probe aLefty1 binding on compound microarray – biochemical, small-molecule microarray, 635/667 nm fluorescence, primary screen (AID 1153); conditions: higher = more signal;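 further: score merges spot fluorescence with signal-to-noise ratio from the scanned slide images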
[3] = plasmodial surface anion channel blockers, osmotic lysis – cell-based, P. falciparum Indochina, OD700, 1 h, primary screen (AID 1154); conditions: P. falciparum Indochina infected RBC osmotic lysis, higher = more signal, called active from +8 up or from −8 down
[4] = plasmodial surface anion channel blockers, osmotic lysis – cell-based, P. falciparum Indochina, OD700, 2 h, primary screen (AID 1155);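 further: lysis reports solute entry through the parasite surface anion channel PSAC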; conditions: P. falciparum Indochina infected erythrocytes, higher = more signal, called active from +8 up or from −8 down
[5] = changes in parasitized red cell lysis, either direction – P. falciparum Indochina, OD700, 3 h, PSAC antagonist project, primary screen (AID 1156); conditions: P. falciparum-infected erythrocytes, osmotic lysis, higher = more signal, called active from +8 up or from −8 down
[6] = plasmodial surface anion channel blockers, osmotic lysis – cell-based, P. falciparum Indochina, OD700, 18 h, primary screen (AID 1157); conditions: P. falciparum Indochina infected erythrocytes, osmotic lysis OD700, 18 h; higher = more signal, called active from +8 up or from −8 down
[7] = S6 kinase pathway phospho-S6 level changes – cell-based, A549, cytoblot, luminescence, serum-stimulated, primary screen (AID 1158); conditions: 5 h, higher = more signal;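 further: serum-stimulated A549 lung adenocarcinoma cells; signal is phosphorylated S6 detected by cytoblot immunostaining with HRP secondary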
[8] = biological target: NADPH oxidase 2 (Homo sapiens) (UniProt P04839); assay: compounds shifting NOX2 Amplex Red fluorescence – cell-based, HEK293-NOX2, PMA-stimulated, NOX inhibitor project, primary screen (AID 1159); conditions: 45 min, higher = more signal, called active from +8 up or from −8 down; further: test concentration not given here
[9] = biological target: NADPH oxidase 4 (Homo sapiens) (UniProt Q9NPH5); assay: compounds shifting NOX4 Amplex Red fluorescence – cell-based, HEK293-NOX4, tetracycline-induced, NOX inhibitor project, primary screen (AID 1160); conditions: HEK293-NOX4, Amplex Red H2O2 fluorescence, 45 min; higher = more signal, called active from +8 up or from −8 down
[10] = biological target: NADPH oxidase 5 (Homo sapiens) (UniProt Q96PH1); assay: compounds shifting NOX5 Amplex Red fluorescence – cell-based, HEK293-NOX5, NOX inhibitor project, primary screen (AID 1161); conditions: HEK293-NOX5, ionomycin, 45 min, higher = more signal
[11] = compound effects on lung adenocarcinoma cell viability – A549, calcein-AM fluorescence, 48 h, basal, profiling panel (AID 1162); conditions: higher = more signal; further: test concentration not given here
[12] = compound effects on differentiated 3T3-L1 adipocyte viability – cell-based, 3T3-L1 adipocytes, calcein-AM fluorescence, 48 h, basal, profiling panel (AID 1163); conditions: 3T3-L1 adipocytes viability, higher = more signal; further: test concentration not given here
[13] = compound effects on hepatocellular carcinoma cell viability – HepG2, calcein-AM fluorescence, 48 h, basal, profiling panel (AID 1164); conditions: higher = more signal; further: test concentration not given here
[14] = compound effects on multiple myeloma cell viability – MM1S, calcein-AM fluorescence, 48 h, basal, profiling panel (AID 1165); conditions: higher = more signal; further: test concentration not given here
[15] = calcein-AM signal in unstimulated myeloma cells – cell-based, calcein-AM fluorescence, 48 h, PK04 Diversity Set, profiling panel (AID 1166); conditions: RPMI8226 myeloma viability, higher = more signal;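 further: cells grown under basal conditions without added stimulus; test concentration not given here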
[16] = JC-1 mitochondrial signal, unstimulated HepG2 cells – cell-based, JC-1 fluorescence, 24 h, 100 nL compound, profiling panel (AID 1167); conditions: HepG2 mitochondrial potential, higher = more signal; further: test concentration not given here
[17] = JC-1 mitochondrial signal, unstimulated adipocytes – cell-based, JC-1 fluorescence, 3T3-L1 adipocytes, 24 h, 100 nL compound, profiling panel (AID 1168); conditions: JC-1 mitochondrial fluorescence, higher = more signal, called active from +8 up or from −8 down; further: test concentration not given here
[18] = JC-1 mitochondrial signal, unstimulated myeloma cells – cell-based, JC-1 fluorescence, RPMI8226, 24 h, 100 nL compound, profiling panel (AID 1169); conditions: JC-1 mitochondrial potential fluorescence, higher = more signal; further: test concentration not given here
[19] = JC-1 mitochondrial signal, unstimulated MM1S myeloma – cell-based, JC-1 fluorescence, 24 h, 100 nL compound, profiling panel (AID 1170); conditions: MM1S mitochondrial potential, higher = more signal; further: test concentration not given here
[20] = resazurin metabolic signal in A549 cells – cell-based, resazurin fluorescence, 24 h, PK04 Diversity Set, profiling panel (AID 1171); conditions: A549 viability, higher = more signal, called active from +8 up or from −8 down; further: test concentration not given here

Chain of NADPH oxidase 5 (Homo sapiens) (Q96PH1 whole entry, looked up): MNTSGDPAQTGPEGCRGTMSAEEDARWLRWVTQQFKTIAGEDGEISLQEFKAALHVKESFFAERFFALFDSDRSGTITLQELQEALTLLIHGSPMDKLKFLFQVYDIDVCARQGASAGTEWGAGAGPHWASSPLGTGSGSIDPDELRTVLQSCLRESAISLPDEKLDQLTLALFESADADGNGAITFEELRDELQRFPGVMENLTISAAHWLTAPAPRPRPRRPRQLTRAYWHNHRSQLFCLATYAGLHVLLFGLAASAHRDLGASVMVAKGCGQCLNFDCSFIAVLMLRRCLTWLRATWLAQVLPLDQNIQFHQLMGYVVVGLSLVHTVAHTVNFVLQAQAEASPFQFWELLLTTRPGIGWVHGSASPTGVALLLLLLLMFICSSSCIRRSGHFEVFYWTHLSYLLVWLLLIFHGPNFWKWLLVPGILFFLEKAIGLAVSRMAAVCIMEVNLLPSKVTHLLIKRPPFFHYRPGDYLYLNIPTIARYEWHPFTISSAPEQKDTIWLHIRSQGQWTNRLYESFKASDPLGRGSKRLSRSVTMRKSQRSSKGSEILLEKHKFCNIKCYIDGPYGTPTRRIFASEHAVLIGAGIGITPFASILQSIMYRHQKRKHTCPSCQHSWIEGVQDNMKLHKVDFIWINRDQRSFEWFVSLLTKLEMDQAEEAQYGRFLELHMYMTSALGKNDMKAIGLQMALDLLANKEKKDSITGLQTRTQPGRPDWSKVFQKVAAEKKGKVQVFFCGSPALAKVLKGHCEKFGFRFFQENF
Chain of NADPH oxidase 2 (Homo sapiens) (P04839 whole entry, looked up): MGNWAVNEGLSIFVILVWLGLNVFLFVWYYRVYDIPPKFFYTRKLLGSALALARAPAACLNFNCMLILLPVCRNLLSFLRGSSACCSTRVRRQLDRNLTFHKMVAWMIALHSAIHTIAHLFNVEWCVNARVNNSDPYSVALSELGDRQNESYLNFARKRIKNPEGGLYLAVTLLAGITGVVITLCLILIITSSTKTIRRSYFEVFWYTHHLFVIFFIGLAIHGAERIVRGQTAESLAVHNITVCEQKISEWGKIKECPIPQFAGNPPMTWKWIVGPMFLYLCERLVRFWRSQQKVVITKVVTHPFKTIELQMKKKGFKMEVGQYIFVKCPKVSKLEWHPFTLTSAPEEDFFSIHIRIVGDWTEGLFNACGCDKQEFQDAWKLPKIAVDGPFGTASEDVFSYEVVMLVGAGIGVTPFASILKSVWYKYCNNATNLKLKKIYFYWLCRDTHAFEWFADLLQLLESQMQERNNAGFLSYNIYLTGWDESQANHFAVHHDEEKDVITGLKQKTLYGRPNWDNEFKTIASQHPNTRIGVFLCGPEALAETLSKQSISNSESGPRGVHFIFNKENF
Chain of NADPH oxidase 4 (Homo sapiens) (Q9NPH5 whole entry, looked up): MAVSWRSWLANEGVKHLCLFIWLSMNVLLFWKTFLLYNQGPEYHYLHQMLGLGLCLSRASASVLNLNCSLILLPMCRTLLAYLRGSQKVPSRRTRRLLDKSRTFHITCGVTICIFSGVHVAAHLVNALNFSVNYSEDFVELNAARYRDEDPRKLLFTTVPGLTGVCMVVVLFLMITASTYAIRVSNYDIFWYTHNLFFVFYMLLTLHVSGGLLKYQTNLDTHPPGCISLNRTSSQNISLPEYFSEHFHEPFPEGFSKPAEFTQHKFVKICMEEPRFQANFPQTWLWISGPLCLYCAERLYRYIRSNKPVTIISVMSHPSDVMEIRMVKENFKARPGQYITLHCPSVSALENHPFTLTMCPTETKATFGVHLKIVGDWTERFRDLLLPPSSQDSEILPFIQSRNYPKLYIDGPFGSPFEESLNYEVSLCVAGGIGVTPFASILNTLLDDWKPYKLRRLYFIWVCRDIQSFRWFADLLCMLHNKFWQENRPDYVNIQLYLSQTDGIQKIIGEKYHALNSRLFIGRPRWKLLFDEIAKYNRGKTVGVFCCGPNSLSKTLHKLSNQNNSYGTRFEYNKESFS

Row | SMILES | z-score [1] | composite z-score [2] | z-score [3] | z-score [4] | z-score [5] | z-score [6] | z-score [7] | z-score [8] | z-score [9] | z-score [10] | z-score [11] | z-score [12] | z-score [13] | z-score [14] | z-score [15] | z-score [16] | z-score [17] | z-score [18] | z-score [19] | z-score [20]
1 | C=CCNC(=O)[C@H]1[C@@H]2C(=O)O[C@@H](c3ccccc3)[C@@H](c3ccccc3)N2[C@@H](c2ccc(OCCO)cc2)[C@]12C(=O)Nc1ccc(C#CCC(C(=O)OC)C(=O)OC)cc12 | -0.283 (inactive) | 0.128 | 3.01 (inactive) | 0.664 (inactive) | -0.291 (inactive) | 0.117 (inactive) | -0.602 | 1.48 (inactive) | 1.21 (inactive) | 0.45 | -0.505 | 0.208 | 0.349 | -1.46 | -3.36 | -0.232 | 0.97 (inactive) | -0.817 | -1.12 | 0.149 (inactive)
2 | CCCC=C(CCC)[C@@H](NC(=O)OCC(C)C)c1ccccc1 | -1.93 (inactive) | 2.47 | -0.725 (inactive) | -0.732 (inactive) | 0.455 (inactive) | -1.61 (inactive) | 1.44 | -4.11 (inactive) | -3.58 (inactive) | -2.7 | -0.628 | 0.722 | -0.927 | -0.0228 | -1.71 | 0.485 | -0.594 (inactive) | 0.0132 | -0.558 | 0.292 (inactive)
3 | COc1ccc([Si](C)(C)[C@@H]2[C@@H](CC(=O)N3CCC[C@H]3CO)O[C@]3(C(=O)N(Cc4cccc(I)c4)c4ccccc43)[C@H]2C)cc1 | -0.423 (inactive) | -0.111 | 6.47 (inactive) | 0.966 (inactive) | 1.39 (inactive) | 0.917 (inactive) | 2.02 | 2.97 (inactive) | 0.91 (inactive) | 4.33 | -1.08 | 1.24 | -2.59 | -2.92 | -4.52 | -0.646 | -0.0158 (inactive) | -1.08 | -1.48 | -3.17 (inactive)
4 | C=CC1c2cc(O)c(OC)cc2CCN1Cc1cccc(OC(F)(F)F)c1 (stereo not given) | 0.277 (inactive) | 0.123 | 5.32 (inactive) | 0.544 (inactive) | 0.2 (inactive) | 0.451 (inactive) | -0.318 | -4.69 (inactive) | -2.9 (inactive) | -4.4 | -1.97 | 0.566 | -3.19 | -3.18 | -2.2 | -2.6 | -0.604 (inactive) | -0.752 | -1.85 | -0.821 (inactive)
5 | O=C1O[C@H](c2ccccc2)[C@H](c2ccccc2)N2[C@H]1[C@@H](C(=O)NC[C@H](O)c1ccccc1)[C@]1(C(=O)Nc3ccc(C#CC4=CCCCC4)cc31)[C@H]2c1ccccc1OCCO | -0.161 (inactive) | 0.199 | 1.84 (inactive) | 2.06 (inactive) | -0.932 (inactive) | 2.06 (inactive) | 0.233 | 1.42 (inactive) | 1.04 (inactive) | 1.83 | -2.45 | -0.406 | -3.88 | -3.28 | -4.23 | -2.22 | 1.26 (inactive) | -1.09 | -1.79 | -3.3 (inactive)
6 | O=C1C[C@@](C(=O)NCc2ccccc2)(c2ccc([N+](=O)[O-])cc2)[C@@H](c2ccc(CO)cc2)N1CC12CC3CC(CC(C3)C1)C2 | 0.874 (inactive) | -0.287 | 5.33 (inactive) | 0.786 (inactive) | 3.76 (inactive) | 0.674 (inactive) | -0.0355 | 0.208 (inactive) | -0.821 (inactive) | 1.1 | -0.702 | 0.0687 | -0.487 | -2.81 | -4.32 | 2.17 | 0.112 (inactive) | -0.552 | -1.2 | -3.09 (inactive)
7 | COC(=O)[C@@]1(Cc2ccc(F)cc2)[C@H]2c3cc(C(=O)N(C)C)n(Cc4ccc(C)o4)c3C[C@H]2CN1C(=O)c1ccccc1 | -0.92 (inactive) | 2.34 | 5.03 (inactive) | 1.73 (inactive) | 0.951 (inactive) | 1.3 (inactive) | -0.239 | 0.455 (inactive) | 0.056 (inactive) | 0.604 | 0.0895 | -0.333 | 0.625 | -1.58 | -2.03 | 0.0211 | -1.72 (inactive) | -0.847 | -0.209 | 0.501 (inactive)
8 | CO[C@H]1O[C@H](CO)[C@@H](OC(=O)Nc2ccccc2)[C@@H]2OC(=O)[C@@H](Cc3ccc4ccccc4c3)C/C=C/C[C@H](Cc3ccc4ccccc4c3)C(=O)O[C@@H]12 | 2.85 (inactive) | 0.0167 | 2.71 (inactive) | -0.0552 (inactive) | -1.94 (inactive) | -1.83 (inactive) | 0.77 | 0.829 (inactive) | 0.884 (inactive) | -0.542 | 0.72 | 0.397 | 0.705 | -0.268 | 0.575 | -1 | 0.688 (inactive) | -0.381 | -0.135 | -2.52 (inactive)
